In PubChem BioAssay AID588683 (Broad Institute, 2011):
Potency and affinity values are given separately. A number with no mark means an inactive call. How the calls were made is not given here.

Biological target: Kelch-like ECH-associated protein 1 (Homo sapiens) + Nuclear factor erythroid 2-related factor 2 (Homo sapiens) (UniProt Q14145+Q16236)
Experiment: Keap1-Nrf2 protein-protein interaction inhibitors, dose response, biochemical, fluorescence polarization, cherry-picked samples (AID 588683);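 further: Kelch domain of Keap1 binding a fluorescein-labelled 9mer Nrf2 peptide; more negative means stronger inhibition of peptide binding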
Settings: Keap1/Nrf2 peptide fluorescence polarization, plate reader; series mostly up to 26 µM; activity change, negative = inhibition: at the top concentration

Sequence of Kelch-like ECH-associated protein 1 (Homo sapiens) + Nuclear factor erythroid 2-related factor 2 (Homo sapiens) (Q14145 whole entry, looked up, the tested form may be a part): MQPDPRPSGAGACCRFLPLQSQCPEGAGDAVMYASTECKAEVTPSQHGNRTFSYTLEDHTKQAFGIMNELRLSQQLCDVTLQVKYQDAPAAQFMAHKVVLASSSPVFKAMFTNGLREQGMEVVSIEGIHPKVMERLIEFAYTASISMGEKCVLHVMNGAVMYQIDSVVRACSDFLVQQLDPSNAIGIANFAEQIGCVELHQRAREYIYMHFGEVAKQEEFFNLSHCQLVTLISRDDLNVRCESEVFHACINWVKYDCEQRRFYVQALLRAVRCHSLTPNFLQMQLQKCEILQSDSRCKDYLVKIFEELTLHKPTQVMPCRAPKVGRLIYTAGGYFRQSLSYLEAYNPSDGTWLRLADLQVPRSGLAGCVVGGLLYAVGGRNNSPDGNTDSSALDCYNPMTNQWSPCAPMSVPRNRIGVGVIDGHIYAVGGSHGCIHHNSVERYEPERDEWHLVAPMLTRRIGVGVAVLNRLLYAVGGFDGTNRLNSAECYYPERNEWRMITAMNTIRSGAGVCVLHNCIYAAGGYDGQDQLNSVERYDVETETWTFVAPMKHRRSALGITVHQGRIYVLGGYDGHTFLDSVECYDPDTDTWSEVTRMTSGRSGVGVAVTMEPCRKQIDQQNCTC
Sequence of Kelch-like ECH-associated protein 1 (Homo sapiens) + Nuclear factor erythroid 2-related factor 2 (Homo sapiens) (Q16236 whole entry, looked up, the tested form may be a part): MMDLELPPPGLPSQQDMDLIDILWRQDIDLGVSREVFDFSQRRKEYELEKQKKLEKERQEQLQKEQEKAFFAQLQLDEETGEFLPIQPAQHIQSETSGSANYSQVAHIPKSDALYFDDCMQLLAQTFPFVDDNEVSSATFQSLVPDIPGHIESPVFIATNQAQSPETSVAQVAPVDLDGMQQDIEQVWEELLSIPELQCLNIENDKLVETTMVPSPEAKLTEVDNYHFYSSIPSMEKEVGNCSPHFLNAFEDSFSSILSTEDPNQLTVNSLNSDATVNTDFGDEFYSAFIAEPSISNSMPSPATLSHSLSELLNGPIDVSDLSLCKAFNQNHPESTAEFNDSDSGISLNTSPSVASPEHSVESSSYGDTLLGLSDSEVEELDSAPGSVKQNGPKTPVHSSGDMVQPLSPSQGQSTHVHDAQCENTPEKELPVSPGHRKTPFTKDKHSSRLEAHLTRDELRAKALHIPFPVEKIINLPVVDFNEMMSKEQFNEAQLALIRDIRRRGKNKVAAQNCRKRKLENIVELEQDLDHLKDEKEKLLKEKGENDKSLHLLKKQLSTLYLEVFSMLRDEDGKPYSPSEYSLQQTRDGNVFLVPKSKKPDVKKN

Compared with `CC1(C)CC(=O)C2=C(C1)OC1=C(C2)C(=O)CC(C)(C)C1`, `O=C1CCn2c1c(O)c1ccccc1c2=O` is higher in “activity change, negative = inhibition” value: -5.94% for the first, -4.71% for the second.

First: O=[N+]([O-])c1cncc([N+](=O)[O-])c1Nc1cccc(O)c1
Second: O=[N+]([O-])c1ccc(S(=O)(=O)c2ccccc2)nc1
The “activity change, negative = inhibition” value of the first is higher: -4.53% for the first, -12.1% for the second.

Compared with `CCCN1CNC(=S)N(c2cc(C)ccc2C)C1`, `Cc1cccc(NC(=O)CCN2CCCCC2)c1` is higher in “activity change, negative = inhibition” value: -10% for the first, 0.772% for the second.

Compared with `O=C(CCN1C(=O)/C(=C/c2ccco2)SC1=S)Nc1ccc(O)cc1C(=O)O`, `COc1cc(NC(=O)CSc2nc3cc(C)ccc3cc2C)c(C(=O)O)cc1OC` is lower in “activity change, negative = inhibition” value: 4.28% for the first, -2.64% for the second.

First: C=CCn1ccc(=NC=C(C#N)C#N)c2ccccc21
Second: C=CCn1cccc(C(=O)Nc2ccc(OC)c(Cl)c2)c1=O
The “activity change, negative = inhibition” value of the first is higher: 45.1% for the first, -2.59% for the second.

First: NC(=O)COc1ccc(NC(=O)CC23CC4CC(CC(C4)C2)C3)cc1
Second: CCOc1ccc(NC(=O)COC(=O)CCN2C(=O)C3CC=CCC3C2=O)cc1OCC (configuration not stated)
The “activity change, negative = inhibition” value of the first is higher: 7.9% for the first, -10.6% for the second.

First: CCOCCCn1c(=NC(=O)c2cccs2)c(C#N)cc2c(=O)n3ccccc3nc21
Second: N=c1c(C(=O)NC2CCCC2)cc2c(=O)n3ccccc3nc2n1Cc1ccccc1
The “activity change, negative = inhibition” value of the first is lower: -14.5% for the first, -5.93% for the second.

First: Cc1nnc(NC(=O)c2ccc3c(c2)NC(=O)CS3)s1
Second: O=C(Nn1cnnc1)c1ccc(Cl)c(Cl)c1
The “activity change, negative = inhibition” value of the first is lower: -3.13% for the first, 4.89% for the second.

First: CCc1cc[n+](-c2nc([O-])sc2C=O)cc1
Second: Cc1cc[n+](-c2[nH]c(=O)sc2/C=N/NC([S-])=Nc2ccccc2)cc1
The “activity change, negative = inhibition” value of the first is lower: -13.4% for the first, 39% for the second.

First: CNC(=S)Nc1cccc(C(=O)OC)c1
Second: O=C(COC(=O)/C=C/c1cccc(Cl)c1)NC1CC1
The “activity change, negative = inhibition” value of the first is lower: 1.38% for the first, 10.7% for the second.

First: O=C(CCc1ccccc1)NNc1ccc(F)cc1
Second: Cc1sc2ccccc2[n+]1CC(=O)c1ccccc1
The “activity change, negative = inhibition” value of the first is lower: 2.16% for the first, 12.6% for the second.

First: CCN1CC=C2C(C1)C(c1ccc(Cl)s1)C(C#N)=C(N)C2(C#N)C#N (configuration not stated)
Second: CC1CCN(C(=O)Cn2cc(C(F)(F)F)ccc2=O)c2ccccc2S1 (configuration not stated)
The “activity change, negative = inhibition” value of the first is lower: -10% for the first, 2.04% for the second.

First: C=CCOc1ccc(C=NNc2ccc(S(=O)(=O)Nc3ccccc3C(=O)O)cc2[N+](=O)[O-])cc1OC
Second: CCOC(=O)C(C)(C)N(Cc1ccccc1C)S(=O)(=O)c1ccc(Cl)c([N+](=O)[O-])c1
The “activity change, negative = inhibition” value of the first is higher: -0.849% for the first, -14.5% for the second.

Going from `Cc1ccc(Cn2c(=N)c(C(=O)NC3CCCC3)cc3c(=O)n4ccccc4nc32)cc1` to `COc1ccc(NC(=S)N2CCN(Cc3ccc(C)cc3)CC2)cc1`, the “activity change, negative = inhibition” value rises from -7.84% to 1.39%.

Going from `O=C(O)c1cccc(-n2cccc2/C=C2/NC(=O)N(c3ccc(Cl)cc3)C2=O)c1` to `O=C1CC(Cc2ccc(Cl)cc2)C(=O)N1c1cc(Cl)ccn1` (configuration not stated), the “activity change, negative = inhibition” value rises from 2.3% to 2.69%.

First: COc1cc2c3nnc(-c4ccc(F)cc4)c-3cn(Cc3ccc(C)cc3)c2cc1OC
Second: COc1ccc(Nc2nc3ccccc3nc2-n2nc(C)cc2C)cc1
The “activity change, negative = inhibition” value of the first is higher: 207% for the first, -0.148% for the second.

Compared with `CC(C)Cn1c(N)c(C(=O)CSc2nnc(-c3ccco3)n2C)c(=O)n(C)c1=O`, `Cc1ccc2oc(=O)c3cnn(CC(=O)NCCC(C)C)c3c2c1` is lower in “activity change, negative = inhibition” value: 1.3% for the first, -7.73% for the second.

Compared with `O=C(NCc1cccc(F)c1)c1cccc2c1C(=O)c1ccc(N3CCCC3)cc1S2(=O)=O`, `CCOc1ccc(OCCCC(=O)N(CC)CC(=O)Nc2c(F)cccc2F)cc1` is lower in “activity change, negative = inhibition” value: 10.5% for the first, 1.23% for the second.

For `Clc1ccc(C2=CC(c3ccco3)n3ncnc3N2)cc1` (configuration not stated), the “activity change, negative = inhibition” value was -20.5%.
